Reference: PubChem BioAssay (Tox21)
Records with an inconclusive call do not appear. Activity calls are given as the source filed them. Unless noted, the call rests on the fitted dose curve; in most records, active means well fitted curve in the direction sought with a large enough effect in the repeat runs; inconclusive means weak or mixed curves; inactive means no such curve, though single readings can be large; an effect the other way counts as inactive or inconclusive.

Assays:
[1] = qHTS assay to test for compound auto fluorescence at 535 nm (green) in HEK293 cells (AID 720680)
[2] = qHTS assay to test for compound auto fluorescence at 460 nm (blue) in HEK293 cell free culture (AID 720681)
Summary of the method: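 Test compounds were pinned into cell-free culture medium (DMEM with 10% FBS) and fluorescence was read directly at Ex/Em 405/460 nm. Signals were expressed as fluorescence equivalents of triamterene, with DMSO vehicle as control.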

[3] = qHTS assay to test for compound auto fluorescence at 535 nm (green) in HEK293 cell free culture (AID 720682)
Summary of the method: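 Each library compound, or DMSO control, is added by pintool to medium alone, comprising DMEM and 10% FBS. Emission at 535 nm following 485 nm excitation is quantified against fluorescein.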

[4] = qHTS assay to test for compound auto fluorescence at 590 nm (red) in HEK293 cell free culture (AID 720683)
Summary of the method: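 Tox21 10K library compounds were pinned into cell-free DMEM with 10% FBS and fluorescence was read at excitation 540 nm. Activity is expressed as Rose Bengal sodium equivalency.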

[5] = qHTS assay to test for compound auto fluorescence at 590 nm (red) in HepG2 cell free culture (AID 720684)
Summary of the method: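 Readout: intrinsic compound fluorescence at 590 nm emission after 540 nm excitation, scaled to Rose Bengal sodium. Matrix was cell-free MEM with 10% FBS; DMSO vehicle wells served as control.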

[6] = qHTS assay to test for compound auto fluorescence at 460 nm (blue) in HepG2 cell free culture (AID 720685)
Summary of the method: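 Cell-free plates of MEM plus 10% FBS received 23 nL compound or DMSO vehicle; blue-channel (405/460 nm) intensity scored against triamterene as reference fluorophore.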

[7] = qHTS assay to test for compound auto fluorescence at 535 nm (green) in HepG2 cell free culture (AID 720686)
[8] = qHTS assay to test for compound auto fluorescence at 460 nm (blue) in HepG2 cells (AID 720687)
Summary of the method: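 Cells (2,000/well in MEM with 10% FBS) attached overnight at 37 C, then were exposed to compound or DMSO for 1 hr at 37 C, 5% CO2. Fluorescence read at Ex/Em 405/460 nm, expressed as triamterene-equivalent signal.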

[9] = target: Glucocorticoid receptor (Homo sapiens) (UniProt P04150); assay: qHTS assay to identify small molecule agonists of the glucocorticoid receptor (GR) signaling pathway (AID 720691; active means well fitted activation curve with a large enough effect in the signal ratio in the repeat runs, not every such curve was filed as active; the % refers to the signal ratio)
Glucocorticoid receptor (Homo sapiens), sequence (P04150 whole entry, looked up): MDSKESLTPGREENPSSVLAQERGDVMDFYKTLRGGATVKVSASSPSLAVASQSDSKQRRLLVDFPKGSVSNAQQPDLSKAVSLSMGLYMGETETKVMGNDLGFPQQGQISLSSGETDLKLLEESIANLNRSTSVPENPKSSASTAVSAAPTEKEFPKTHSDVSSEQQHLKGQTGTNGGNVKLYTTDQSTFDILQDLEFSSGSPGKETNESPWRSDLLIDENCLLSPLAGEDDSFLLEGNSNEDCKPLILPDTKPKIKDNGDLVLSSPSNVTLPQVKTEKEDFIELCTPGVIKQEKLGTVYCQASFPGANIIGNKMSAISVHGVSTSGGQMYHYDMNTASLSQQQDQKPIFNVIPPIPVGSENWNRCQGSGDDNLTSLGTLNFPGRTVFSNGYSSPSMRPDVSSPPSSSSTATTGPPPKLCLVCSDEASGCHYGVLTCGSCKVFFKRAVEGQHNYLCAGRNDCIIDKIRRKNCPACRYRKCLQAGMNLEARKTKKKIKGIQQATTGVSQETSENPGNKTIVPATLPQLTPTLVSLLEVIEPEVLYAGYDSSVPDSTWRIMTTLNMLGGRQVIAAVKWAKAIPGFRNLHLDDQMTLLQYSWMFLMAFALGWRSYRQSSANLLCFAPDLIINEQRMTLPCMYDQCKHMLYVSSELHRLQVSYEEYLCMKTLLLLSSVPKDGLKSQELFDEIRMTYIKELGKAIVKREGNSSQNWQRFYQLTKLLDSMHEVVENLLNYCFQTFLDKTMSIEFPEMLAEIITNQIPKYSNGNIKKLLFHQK
Summary of the method: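 Compounds in DMSO, alongside positive controls, were added to GR-bla HeLa reporter cells and incubated 18 h at 37 C; GRE-driven beta-lactamase was detected by fluorescence after 2 h with FRET substrate at room temperature.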

[10] = qHTS assay to identify small molecule antagonists of the glucocorticoid receptor (GR) signaling pathway - cell viability counter screen (AID 720693); further: nearly all actives have a fitted effect of over 55% in size
[11] = qHTS assay for identifying genotoxic compounds that show differential cytotoxicity against isogenic chicken DT40 cell lines with known DNA damage response pathways - wild type cell line (AID 743012); further: nearly all actives have a fitted effect of over 60% in size
Summary of the method: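 Viability of DNA repair-proficient chicken DT40 cells was assessed by CellTiter-Glo luminescence following 40 h compound exposure at 37 C/5% CO2.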

[12] = qHTS assay for identifying genotoxic compounds that show differential cytotoxicity against isogenic chicken DT40 cell lines with known DNA damage response pathways - Rev3 mutant cell line (AID 743014); further: nearly all actives have a fitted effect of over 55% in size; further: potency means the concentration at half of the fitted maximal effect
[13] = qHTS assay for identifying genotoxic compounds that show differential cytotoxicity against isogenic chicken DT40 cell lines with known DNA damage response pathways - Rad54/Ku70 mutant cell line (AID 743015); further: nearly all actives have a fitted effect of over 60% in size; further: potency means the concentration at half of the fitted maximal effect
[14] = qHTS assay to identify small molecule antagonists of the androgen receptor (AR) signaling pathway - cell viability counter screen (AID 743033; further: nearly all actives have a fitted effect of over 45% in size)
[15] = qHTS assay to identify small molecule antagonists of the androgen receptor (AR) signaling pathway using the MDA cell line - cell viability counter screen (AID 743041; further: nearly all actives have a fitted effect of over 45% in size)
Summary of the method: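 qHTS viability read-out; MDA-kb2 AR-luc; R1881-stimulated; 16 h exposure at 37C, 0% CO2; CellTiter-Fluor, 30 min; fluorescence intensity.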

[16] = qHTS assay to identify small molecule antagonists of the thyroid receptor (TR) signaling pathway - cell viability counter screen (AID 743064); further: nearly all actives have a fitted effect of over 50% in size
Summary of the method: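 CellTiter-Fluor readout, 30 min at 37 °C/5% CO2, following 23.5 h incubation of GH3.TRE-Luc cells with test compound and 1 nM T3 (final).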

[17] = target: Glucocorticoid receptor (Homo sapiens) (UniProt P04150); assay: qHTS assay to identify small molecule antagonists of the glucocorticoid receptor (GR) signaling pathway (AID 720692; active means well fitted inhibition curve with a large enough effect in the signal ratio in the repeat runs, not every such curve was filed as active; the % refers to the signal ratio; further: potency means the concentration at half of the fitted maximal effect)
Summary of the method: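 In a 1536-well cell format, compounds were added 4 h after seeding GR-bla HeLa cells, together with dexamethasone at 5 nM final; reporter activity was measured by FRET-substrate fluorescence following 18 h at 37 C.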

[18] = target: Androgen receptor (Homo sapiens) (UniProt P10275); assay: qHTS assay to identify small molecule antagonists of the androgen receptor (AR) signaling pathway (AID 743035; active means well fitted inhibition curve with a large enough effect in the signal ratio in the repeat runs, not every such curve was filed as active; the % refers to the signal ratio)
Androgen receptor (Homo sapiens), sequence (P10275 whole entry, looked up): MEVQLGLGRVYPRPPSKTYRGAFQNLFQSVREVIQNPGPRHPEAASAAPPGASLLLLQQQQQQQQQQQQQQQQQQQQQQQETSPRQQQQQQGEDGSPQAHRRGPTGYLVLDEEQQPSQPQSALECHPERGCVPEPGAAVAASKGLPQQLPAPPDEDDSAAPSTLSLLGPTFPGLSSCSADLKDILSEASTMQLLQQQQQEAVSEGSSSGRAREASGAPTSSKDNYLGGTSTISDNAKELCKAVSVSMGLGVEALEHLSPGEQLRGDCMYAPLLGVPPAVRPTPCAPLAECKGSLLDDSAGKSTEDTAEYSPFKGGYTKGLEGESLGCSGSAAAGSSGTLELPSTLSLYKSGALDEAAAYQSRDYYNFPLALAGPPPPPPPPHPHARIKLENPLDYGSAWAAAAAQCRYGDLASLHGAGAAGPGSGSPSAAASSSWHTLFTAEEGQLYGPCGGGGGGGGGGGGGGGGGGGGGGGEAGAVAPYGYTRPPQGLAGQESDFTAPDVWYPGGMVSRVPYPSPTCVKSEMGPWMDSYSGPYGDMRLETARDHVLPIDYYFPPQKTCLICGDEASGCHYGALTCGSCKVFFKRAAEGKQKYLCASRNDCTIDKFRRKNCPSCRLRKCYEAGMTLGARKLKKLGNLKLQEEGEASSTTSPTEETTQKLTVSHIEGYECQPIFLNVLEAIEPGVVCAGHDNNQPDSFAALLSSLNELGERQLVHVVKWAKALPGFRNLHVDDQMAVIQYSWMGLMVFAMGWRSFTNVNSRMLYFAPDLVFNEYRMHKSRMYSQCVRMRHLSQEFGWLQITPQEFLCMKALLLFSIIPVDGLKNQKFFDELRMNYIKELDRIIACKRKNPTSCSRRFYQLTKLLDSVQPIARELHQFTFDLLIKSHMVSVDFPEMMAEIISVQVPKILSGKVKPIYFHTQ
Summary of the method: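 Reporter HEK293 cells were exposed to compounds and R1881 overnight (16 h, 37C); beta-lactamase activity was then quantified by FRET fluorescence.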

[19] = target: Androgen receptor (Homo sapiens) (UniProt P10275); assay: qHTS assay to identify small molecule agonists of the androgen receptor (AR) signaling pathway using the MDA cell line (AID 743040; further: nearly all actives have a fitted effect of over 20% in size)
Summary of the method: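 Agonist activity is measured as luciferase luminescence in human MDA-kb2 cells whose MMTV reporter responds to both AR and GR. Compounds in DMSO incubate 16 h at 37C, 0% CO2, and ONE-Glo is read after 30 min.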

[20] = target: Androgen receptor (Homo sapiens) (UniProt P10275); assay: qHTS assay to identify small molecule antagonists of the androgen receptor (AR) signaling pathway using the MDA cell line (AID 743042; further: nearly all actives have a fitted effect of over 55% in size)
Summary of the method: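 MDA-kb2 cells (human breast carcinoma, stably carrying an MMTV-luciferase reporter responsive to AR and GR) were plated at 3,000 cells/well and preincubated 5 hr at 37C, then given compound plus R1881 agonist for 16 h. ONE-Glo luminescence was read.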
On the % scale 0 is the no-effect control and ±100 the full control effect.

CCCCCCC#CC(=O)OC
inactive: outcome [1] | outcome [2] | outcome [3] | outcome [4] | outcome [5] | outcome [6] | outcome [7] | outcome [8] | Potency [9] | outcome [10] | Potency [11] | Potency [12] | Potency [13] | outcome [14] | Potency [15] | Potency [16]

O=C(CO)[C@@H](O)[C@H](O)[C@H](O)CO
inactive: outcome [1] | outcome [2] | outcome [3] | outcome [4] | outcome [5] | outcome [6] | outcome [7] | outcome [8] | Potency [17] | outcome [10] | Potency [11] | Potency [12] | Potency [13] | outcome [14] | Potency [15] | Potency [16]

CN(C)CCCN(C)CCCN(C)C
inactive: outcome [1] | outcome [2] | outcome [3] | outcome [4] | outcome [5] | outcome [6] | outcome [7] | outcome [8] | Potency [17] | outcome [10] | Potency [11] | Potency [12] | Potency [13] | outcome [14] | Potency [16]

CCNS(=O)(=O)c1ccc(C)cc1
inactive: outcome [1] | outcome [2] | outcome [3] | outcome [4] | outcome [5] | outcome [6] | outcome [7] | outcome [8] | Potency [9] | outcome [10] | Potency [11] | Potency [13] | outcome [14] | Potency [15] | Potency [16]

Cc1cc(C)c(N=Nc2c(O)c(S(=O)(=O)O)cc3cc(S(=O)(=O)O)ccc23)cc1C
inactive: fluorescence, % of fluorescein [1] -0.0092% [at 9.17 µM] | fluorescence, % of fluorescent control [2] -0.0769% [at 9.17 µM] | activity change [3] 0.0216% [at 9.17 µM] | fluorescence, % of fluorescent control [4] 0.0378% [at 9.17 µM] | fluorescence, % of Rose Bengal [5] 0.0175% [at 9.17 µM] | fluorescence, % of fluorescent control [6] -0.11% [at 9.17 µM] | fluorescence, % of fluorescein control [7] -0.0747% [at 9.17 µM] | fluorescence, % of fluorescent control [8] -0.0207% [at 9.17 µM] | activity change, negative = inhibition [17] 0.597% [at 7.04 µM] | viability change, negative = cytotoxic [10] -0.62% [at 7.04 µM] | activity change, negative = cytotoxicity [11] -7.67% [at 8.52 µM] | activity, negative = cytotoxicity [12] 0.342% [at 8.53 µM] | activity change, negative = cytotoxicity [13] 1.01% [at 8.55 µM] | activity change, negative = cytotoxicity [14] -2% [at 7.04 µM] | viability change, negative = cytotoxic [15] -1.15% [at 8.47 µM] | activity change, negative = cytotoxic [16] -15.7% [at 8.44 µM]

c1coc(CNc2ncnc3nc[nH]c23)c1
inactive: outcome [1] | outcome [2] | outcome [3] | outcome [4] | outcome [5] | outcome [6] | outcome [7] | outcome [8] | Potency [9] | outcome [10] | outcome [14] | Potency [15] | Potency [16]
active: Potency [13] 54.5 µM

CCOC(=O)COC(=O)c1ccccc1C(=O)OCC
inactive: outcome [1] | outcome [2] | outcome [3] | outcome [4] | outcome [5] | outcome [6] | outcome [7] | outcome [8] | Potency [17] | outcome [10] | Potency [11] | Potency [12] | Potency [13] | outcome [14] | Potency [16]

CCCCCCCCN1CCCC1=O
inactive: outcome [1] | outcome [2] | outcome [3] | outcome [4] | outcome [5] | outcome [6] | outcome [7] | outcome [8] | Potency [9] | Potency [17] | outcome [10] | Potency [12] | outcome [14] | Potency [15] | Potency [16]

CCCCS(=O)(=O)N[C@@H](Cc1ccc(OCCCCC2CCNCC2)cc1)C(=O)O
inactive: outcome [1] | outcome [2] | outcome [3] | outcome [4] | outcome [5] | outcome [6] | outcome [7] | outcome [8] | outcome [10] | Potency [11] | Potency [12] | Potency [13] | outcome [14] | Potency [18] | Potency [19] | Potency [15] | outcome [20] | Potency [16]

C[C@H]1C[C@H]2[C@@H]3CCC4=CC(=O)C=C[C@]4(C)[C@H]3C(=O)C[C@]2(C)[C@@]1(O)C(=O)CO
active: Potency [17] 2.13 µM
inactive: outcome [1] | outcome [2] | outcome [3] | outcome [4] | outcome [5] | outcome [6] | outcome [7] | outcome [8] | Potency [9] | outcome [10] | Potency [11] | Potency [13] | outcome [14] | Potency [16]

NC(=O)N[C@@H](CCC(=O)O)C(=O)O
inactive: outcome [1] | outcome [2] | outcome [3] | outcome [4] | outcome [5] | outcome [6] | outcome [7] | outcome [8] | Potency [9] | Potency [17] | Potency [11] | Potency [13] | outcome [14] | Potency [15] | Potency [16]

O=S(=O)(O)c1cc(O)c(O)c(S(=O)(=O)O)c1
inactive: outcome [1] | outcome [2] | outcome [3] | outcome [4] | outcome [5] | outcome [6] | outcome [7] | outcome [8] | outcome [10] | Potency [11] | Potency [12] | Potency [13] | outcome [14] | Potency [18] | Potency [19] | Potency [15] | outcome [20] | Potency [16]

CCOC(=O)C1=NOC(c2ccccc2)(c2ccccc2)C1
active: Potency [12] 68.6 µM
inactive: outcome [1] | outcome [2] | outcome [3] | outcome [4] | outcome [5] | outcome [6] | outcome [7] | outcome [8] | Potency [9] | Potency [17] | outcome [10] | outcome [14] | Potency [15] | Potency [16]

NC(N)=NCCN1CCCCCCC1
inactive: fluorescence, % of fluorescein [1] -0.017% [at 18.6 µM] | fluorescence, % of fluorescent control [2] -0.0671% [at 18.6 µM] | activity change [3] 0.0837% [at 18.6 µM] | fluorescence, % of fluorescent control [4] -0.0086% [at 18.6 µM] | fluorescence, % of Rose Bengal [5] -0.0563% [at 18.6 µM] | fluorescence, % of fluorescent control [6] 0.0071% [at 18.6 µM] | fluorescence, % of fluorescein control [7] 0.0218% [at 18.6 µM] | fluorescence, % of fluorescent control [8] -0.0842% [at 18.6 µM] | Potency [9] | Potency [17] | outcome [10] | outcome [14] | Potency [15] | Potency [16]

CCCc1ncc(C[n+]2ccccc2C)c(N)n1
inactive: fluorescence, % of fluorescein [1] -0.083% [at 18.6 µM] | fluorescence, % of fluorescent control [2] -0.136% [at 18.6 µM] | activity change [3] -0.0094% [at 18.6 µM] | fluorescence, % of fluorescent control [4] 0.0061% [at 18.6 µM] | fluorescence, % of Rose Bengal [5] -0.0113% [at 18.6 µM] | fluorescence, % of fluorescent control [6] 0.0057% [at 18.6 µM] | fluorescence, % of fluorescein control [7] 0.0635% [at 18.6 µM] | fluorescence, % of fluorescent control [8] -0.0148% [at 18.6 µM] | Potency [9] | Potency [17] | outcome [10] | Potency [13] | outcome [14] | Potency [15] | Potency [16]

CN(C)[C@@H]1C(=O)C(C(=O)NCN2CCCC2)=C(O)[C@@]2(O)C(=O)C3=C(O)c4c(O)cccc4[C@@](C)(O)C3C[C@@H]12 (some centres not stated)
inactive: outcome [1] | outcome [2] | outcome [3] | outcome [4] | outcome [5] | outcome [6] | outcome [7] | outcome [8] | Potency [17] | outcome [10] | Potency [11] | Potency [13] | outcome [14] | Potency [15] | Potency [16]
